From PubChem BioAssay (Tox21)
Records with an inconclusive call do not appear. Where a call stands in place of a potency, no number is given. Values without a mark were called inactive. Calls of active or inactive are those of the source. Unless noted, calls follow the shape of the dose curve; as a rule, active = well fitted curve in the direction sought with a large enough effect in the repeat runs; inconclusive = weak or mixed curves; inactive = no such curve, though single readings can be large; an effect the other way counts as inactive or inconclusive.

Assays:
[1] = qHTS assay to identify small molecule that activate the aryl hydrocarbon receptor (AhR) signaling pathway - cell viability counter screen (AID 743086); also: nearly all actives have a fitted effect of over 45% in size; also: potency is read from the fitted curve at half-maximal effect
Summary of the method: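 HepG2-AhR-luc (HG2L7.5c1) cells, 4000/well, were preincubated 5 h at 37C, exposed to compound in qHTS format for 24 hr at 37C, then given CellTiter-Fluor for 30 min; viability was read as fluorescence in the reporter wells.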

[2] = biological target: Peroxisome proliferator-activated receptor gamma (Homo sapiens) (UniProt P37231); assay: qHTS assay to identify small molecule agonists of the peroxisome proliferator-activated receptor gamma (PPARg) signaling pathway (AID 743094; active = well fitted activation curve with a large enough effect in the signal ratio in the repeat runs, not every such curve was filed as active; the % refers to the signal ratio)
Chain of Peroxisome proliferator-activated receptor gamma (Homo sapiens) (P37231 whole entry, looked up): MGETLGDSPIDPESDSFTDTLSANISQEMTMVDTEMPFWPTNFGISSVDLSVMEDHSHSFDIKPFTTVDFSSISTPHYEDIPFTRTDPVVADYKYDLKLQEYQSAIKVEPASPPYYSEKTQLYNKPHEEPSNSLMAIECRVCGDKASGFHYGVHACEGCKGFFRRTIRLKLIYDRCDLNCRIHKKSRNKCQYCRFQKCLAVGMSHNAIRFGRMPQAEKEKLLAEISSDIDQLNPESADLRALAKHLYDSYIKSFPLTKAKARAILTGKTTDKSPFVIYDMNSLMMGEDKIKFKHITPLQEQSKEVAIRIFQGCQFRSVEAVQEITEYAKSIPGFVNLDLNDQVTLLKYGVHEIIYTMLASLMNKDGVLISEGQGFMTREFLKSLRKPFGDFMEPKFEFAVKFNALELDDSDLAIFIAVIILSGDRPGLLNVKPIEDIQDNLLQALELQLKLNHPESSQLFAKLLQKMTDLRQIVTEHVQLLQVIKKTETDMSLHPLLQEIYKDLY
Summary of the method: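 Cells from the PPARg UAS-bla HEK293H line are plated and incubated 5 h at 37C. Compounds in DMSO are pinned in and left 17 h at 37C. LiveBLAzer B/G substrate is then added for 1 h at room temperature before fluorescence is measured.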

[3] = qHTS assay to identify small molecule antagonists of the peroxisome proliferator-activated receptor gamma (PPARg) signaling pathway - cell viability counter screen (AID 743194); also: nearly all actives have a fitted effect of over 55% in size
Summary of the method: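 PPARg-UAS-bla HEK293H cells were plated, rested 5 h at 37 C, then treated with compounds plus rosiglitazone (50 nM final) for 17 h at 37 C; viability was then read by CellTiter-Glo luminescence after 30 min at room temperature.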

[4] = qHTS assay for small molecule agonists of the antioxidant response element (ARE) signaling pathway - cell viability counter screen (AID 743203; calls by dose curve; also: nearly all actives have a fitted effect of over 55% in size)
Summary of the method: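 Cytotoxicity was tested in parallel with the ARE reporter screen. ARE-bla HepG2 cells were exposed to compounds for 16 hrs, and viability was taken from CellTiter-Glo luminescence.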

[5] = qHTS assay for small molecule activators of the heat shock response signaling pathway - cell viability counter screen (AID 743209); also: nearly all actives have a fitted effect of over 50% in size
Summary of the method: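 Cytotoxicity counter screen run in parallel with the HSE beta-lactamase reporter, using the same wells. HeLa HSE-bla cells received compound for 5 h at 37 C; ATP-based CellTiter-Glo luminescence was measured after 30 min at room temperature.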

[6] = qHTS assay for small molecule activators of the heat shock response signaling pathway (AID 743210; active = well fitted activation curve with a large enough effect in the signal ratio in the repeat runs, with a control signal flat, not every such curve was filed as active; the % refers to the signal ratio;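 also: HeLa cells with beta-lactamase reporter driven by heat shock elements; series mostly up to about 63 µM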)
Summary of the method: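 Activation of heat shock element-controlled beta-lactamase expression is measured in HeLa cells by LiveBLAzer FRET fluorescence, with compound exposure lasting 5 h at 37 C and substrate loading 2.5 h at room temperature.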

[7] = qHTS assay to identify small molecule agonists of the peroxisome proliferator-activated receptor delta (PPARd) signaling pathway - cell viability counter screen (AID 743211); also: nearly all actives have a fitted effect of over 55% in size
Summary of the method: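 PPARd-bla HEK293H cells (UAS-beta-lactamase reporter) were treated with compounds for 17 h at 37 C. Viability was then read in the same wells by CellTiter-Glo luminescence after 30 min at room temperature.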

[8] = biological target: Peroxisome proliferator-activated receptor delta (Homo sapiens) (UniProt Q03181); assay: qHTS assay to identify small molecule agonists of the peroxisome proliferator-activated receptor delta (PPARd) signaling pathway (AID 743212; calls by dose curve)
Chain of Peroxisome proliferator-activated receptor delta (Homo sapiens) (Q03181 whole entry, looked up): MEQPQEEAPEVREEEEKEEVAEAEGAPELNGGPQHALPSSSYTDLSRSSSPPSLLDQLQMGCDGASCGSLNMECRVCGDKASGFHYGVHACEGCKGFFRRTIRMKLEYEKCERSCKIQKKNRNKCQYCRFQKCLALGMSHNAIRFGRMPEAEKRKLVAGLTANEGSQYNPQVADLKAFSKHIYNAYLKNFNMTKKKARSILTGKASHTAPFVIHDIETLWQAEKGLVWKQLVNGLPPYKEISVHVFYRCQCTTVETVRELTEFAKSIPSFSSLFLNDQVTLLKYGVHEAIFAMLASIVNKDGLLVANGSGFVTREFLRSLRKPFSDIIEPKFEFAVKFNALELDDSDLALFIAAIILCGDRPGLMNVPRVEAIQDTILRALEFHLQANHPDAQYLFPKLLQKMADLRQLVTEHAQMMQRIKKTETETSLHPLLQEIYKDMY
Summary of the method: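 Cells expressing a UAS-driven beta-lactamase reporter (PPARd-bla HEK293H) were given test compounds after a 5 h settle and kept at 37 C. Reporter activity was then measured as FRET fluorescence using LiveBLAzer B/G substrate.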

[9] = qHTS assay to identify small molecule antagonists of the peroxisome proliferator-activated receptor delta (PPARd) signaling pathway - cell viability counter screen (AID 743213); also: nearly all actives have a fitted effect of over 50% in size
Summary of the method: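 PPARd-bla HEK293H cells were treated with compounds plus agonist L165041 (300 nM final) for 17 h at 37 C. Viability was then read in the same wells by CellTiter-Glo luminescence after 30 min at room temperature.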

[10] = biological target: Peroxisome proliferator-activated receptor delta (Homo sapiens) (UniProt Q03181); assay: qHTS assay to identify small molecule antagonists of the peroxisome proliferator-activated receptor delta (PPARd) signaling pathway (AID 743215; active = well fitted inhibition curve with a large enough effect in the signal ratio in the repeat runs, not every such curve was filed as active; the % refers to the signal ratio;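 also: cells stimulated with agonist L165041 at 300 nM final during compound exposure; series mostly up to about 62 µM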)
Summary of the method: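 Cells: HEK293H with a UAS-driven beta-lactamase reporter responsive to PPARd. Compounds were co-added with L165041 (300 nM, final) and incubated 17 h at 37 C before a 2 h room-temperature FRET substrate step and fluorescence reading.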

[11] = biological target: Vitamin D3 receptor (Homo sapiens) (UniProt P11473); assay: qHTS assay to identify small molecule agonists of the vitamin D receptor (VDR) signaling pathway (AID 743222; calls by dose curve)
Chain of Vitamin D3 receptor (Homo sapiens) (P11473 whole entry, looked up): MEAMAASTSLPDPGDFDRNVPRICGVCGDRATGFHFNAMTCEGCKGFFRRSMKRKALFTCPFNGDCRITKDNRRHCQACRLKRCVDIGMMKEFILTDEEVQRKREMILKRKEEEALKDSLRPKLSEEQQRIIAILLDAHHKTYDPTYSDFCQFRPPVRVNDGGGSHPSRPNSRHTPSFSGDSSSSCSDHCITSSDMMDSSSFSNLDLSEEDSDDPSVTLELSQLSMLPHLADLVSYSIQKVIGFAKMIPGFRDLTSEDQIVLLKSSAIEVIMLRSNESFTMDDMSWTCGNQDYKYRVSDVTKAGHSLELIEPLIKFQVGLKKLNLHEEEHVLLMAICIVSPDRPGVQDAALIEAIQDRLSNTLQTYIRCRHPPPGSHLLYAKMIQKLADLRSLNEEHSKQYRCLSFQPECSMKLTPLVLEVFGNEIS
Summary of the method: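 Cells carrying a VDR-driven beta-lactamase reporter are seeded at 2,000 per well and rested 4 h. Compounds in DMSO are added for 16 h at 37C, and FRET substrate fluorescence is measured after 2 h at room temperature.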

[12] = biological target: Vitamin D3 receptor (Homo sapiens) (UniProt P11473); assay: qHTS assay to identify small molecule antagonists of the vitamin D receptor (VDR) signaling pathway (AID 743223; active = well fitted inhibition curve with a large enough effect in the signal ratio in the repeat runs, not every such curve was filed as active; the % refers to the signal ratio)
Summary of the method: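 VDR-bla cells were plated, incubated 4 h at 37C, then given compound and 1alpha,25-dihydroxyvitamin D3 (3 nM final). After 16 h at 37C, LiveBLAzer B/G FRET substrate was added for 2 h at room temperature and fluorescence read.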

[13] = qHTS assay to identify small molecule agonists of the vitamin D receptor (VDR) signaling pathway - cell viability counter screen (AID 743224); also: series mostly up to about 63 µM; nearly all actives have a fitted effect of over 50% in size
Summary of the method: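 Cells: VDR-bla, 2,000/well, settled 4 h. Treatment: compounds in DMSO, 16 h, 37C/5% CO2. Readout: CellTiter-Glo luminescence after 30 min RT.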

[14] = qHTS assay to identify small molecule antagonists of the vitamin D receptor (VDR) signaling pathway - cell viability counter screen (AID 743225); also: nearly all actives have a fitted effect of over 50% in size
Summary of the method: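 VDR-bla HEK 293T cells, 4 h pre-incubation at 37C, then compound plus 1-alpha,25-dihydroxyvitamin D3 (3 nM final) for 16 h. After the beta-lactamase FRET read, CellTiter-Glo was added to the same wells; luminescence after 30 min at room temperature.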

[15] = qHTS assay to identify small molecule antagonists of the farnesoid-X-receptor (FXR) signaling pathway - cell viability counter screen (AID 743221; active = well fitted cell-killing curve with a large enough effect in the repeat runs, not every such curve was filed as active; also: nearly all actives have a fitted effect of over 50% in size)
Summary of the method: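 FXR-UAS-bla HEK 293T cells were treated with test compounds plus chenodeoxycholic acid (50 uM final) for 16 h at 37 C. Cell viability in the same wells was then read as CellTiter-Glo luminescence after 30 min at room temperature.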

[16] = qHTS assay for small molecule agonists of the antioxidant response element (ARE) signaling pathway (AID 743202; active = well fitted activation curve with a large enough effect in the signal ratio in the repeat runs, not every such curve was filed as active; the % refers to the signal ratio; also: potency is read from the fitted curve at half-maximal effect)
Summary of the method: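 Steps: seed ARE-bla HepG2 cells (2,000/well); incubate 5 h at 37 C; add compounds by pin tool; incubate 16 h at 37 C; add FRET substrate; read fluorescence after 2 h at RT.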

[17] = biological target: Bile acid receptor (Homo sapiens) (UniProt Q96RI1); assay: qHTS assay to identify small molecule antagonists of the farnesoid-X-receptor (FXR) signaling pathway (AID 743217; active = well fitted inhibition curve with a large enough effect in the signal ratio in the repeat runs, not every such curve was filed as active; the % refers to the signal ratio)
Chain of Bile acid receptor (Homo sapiens) (Q96RI1 whole entry, looked up): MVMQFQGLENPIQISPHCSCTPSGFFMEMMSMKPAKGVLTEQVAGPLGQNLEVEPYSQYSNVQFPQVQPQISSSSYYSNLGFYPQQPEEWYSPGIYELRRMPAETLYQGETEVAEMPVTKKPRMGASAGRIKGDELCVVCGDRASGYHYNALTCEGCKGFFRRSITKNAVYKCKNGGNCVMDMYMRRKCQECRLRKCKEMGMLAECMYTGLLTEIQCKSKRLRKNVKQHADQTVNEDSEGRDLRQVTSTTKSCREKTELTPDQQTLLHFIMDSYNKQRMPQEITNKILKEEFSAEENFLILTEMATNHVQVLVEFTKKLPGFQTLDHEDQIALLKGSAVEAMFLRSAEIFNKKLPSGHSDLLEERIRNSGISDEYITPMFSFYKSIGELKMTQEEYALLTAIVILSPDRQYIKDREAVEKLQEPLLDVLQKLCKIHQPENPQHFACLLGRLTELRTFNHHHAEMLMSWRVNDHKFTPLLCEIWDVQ
Summary of the method: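 Cells carrying a UAS-driven beta-lactamase reporter (GeneBLAzer FXR-UAS-bla HEK 293T) were plated and rested 5 h at 37 °C. Compounds in DMSO were added alongside chenodeoxycholic acid agonist at 50 uM final and left 16 h at 37 °C before FRET substrate readout.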

[18] = qHTS assay to identify small molecule agonists of the farnesoid-X-receptor (FXR) signaling pathway - cell viability counter screen (AID 743218); also: nearly all actives have a fitted effect of over 45% in size
Summary of the method: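 Cells were seeded, left 5 h at 37 C and 5% CO2, then dosed with compound in DMSO for 16 h. After the beta-lactamase FRET read, CellTiter-Glo was added and luminescence measured 30 min later.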

[19] = biological target: Bile acid receptor (Homo sapiens) (UniProt Q96RI1); assay: qHTS assay to identify small molecule agonists of the farnesoid-X-receptor (FXR) signaling pathway (AID 743220; active = well fitted activation curve with a large enough effect in the signal ratio in the repeat runs, not every such curve was filed as active; the % refers to the signal ratio)
Summary of the method: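 FXR-UAS-bla HEK 293T cells carrying a UAS-driven beta-lactamase reporter were plated for 5 h at 37C/5% CO2, then exposed to DMSO-dissolved Tox21 10K compounds for 16 h at 37C. A LiveBLAzer B/G FRET substrate was loaded for 2 h at room temperature before fluorescence reading.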

[20] = biological target: Peroxisome proliferator-activated receptor gamma (Homo sapiens) (UniProt P37231); assay: qHTS assay to identify small molecule antagonists of the peroxisome proliferator-activated receptor gamma (PPARg) signaling pathway (AID 743191; calls by dose curve; also: series mostly up to about 63 µM; nearly all actives have a fitted effect of over 30% in size)
Summary of the method: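 GeneBLAzer PPARg UAS-bla HEK293H cells carrying a UAS-driven beta-lactamase reporter were plated at 3000 cells/well, preincubated 5 h at 37C, then given compound for 17 h at 37C; LiveBLAzer B/G FRET substrate was read after 1 h at room temperature.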

| SMILES | Potency [1] | Potency [2] | Potency [3] | Potency [4] | Potency [5] | outcome [6] | Potency [7] | outcome [8] | Potency [9] | outcome [10] | outcome [11] | Potency [12] | Potency [13] | Potency [14] | Potency [15] | Potency [16] | outcome [17] | Potency [18] | outcome [19] | Potency [20] |
| --- | --- | --- | --- | --- | --- | --- | --- | --- | --- | --- | --- | --- | --- | --- | --- | --- | --- | --- | --- | --- |
| CC(=O)N(O)CCCCCNC(=O)CCC(=O)N(O)CCCCCNC(=O)CCC(=O)N(O)CCCCCN | inactive | inactive | inactive | inactive | inactive | inactive | inactive | inactive | inactive | inactive | inactive | inactive | inactive | inactive | – | – | – | – | – | – |
| O=C(CCN1CCN2CCCC2C1)N1c2ccccc2Sc2ccc(Cl)cc21 (stereo unspecified) | 23.7 µM (active) | inactive | inactive | inactive | inactive | inactive | inactive | – | – | – | inactive | inactive | inactive | inactive | inactive | – | – | – | – | – |
| COc1cc(C(C)(C)C)c(O)c(C(C)(C)C)c1 | inactive | inactive | inactive | inactive | inactive | – | inactive | inactive | – | inactive | inactive | inactive | – | – | inactive | inactive | inactive | inactive | inactive | – |
| O=C(CC(=O)c1ccccc1)c1ccccc1 | inactive | inactive | inactive | inactive | inactive | inactive | inactive | inactive | – | inactive | inactive | inactive | – | – | inactive | 23.3 µM (active) | inactive | inactive | inactive | – |
| CCOC(=O)C1=C(C)NC(C)=C(C(=O)OC)C1c1cccc([N+](=O)[O-])c1 (stereo unspecified) | inactive | inactive | inactive | inactive | – | inactive | inactive | inactive | inactive | inactive | inactive | inactive | inactive | inactive | inactive | inactive | – | inactive | – | – |
| Cn1c(NCCN(CCO)CCCc2ccc([N+](=O)[O-])cc2)cc(=O)n(C)c1=O | inactive | inactive | inactive | inactive | inactive | – | inactive | – | – | – | – | inactive | inactive | inactive | inactive | inactive | – | inactive | – | – |
| O=C(NN1CCCC1)NS(=O)(=O)c1ccc(Cl)cc1 | inactive | inactive | – | inactive | inactive | inactive | inactive | – | inactive | inactive | inactive | inactive | inactive | – | inactive | inactive | inactive | inactive | inactive | inactive |
| O=CNc1ccccc1 | inactive | inactive | inactive | inactive | inactive | inactive | inactive | inactive | inactive | inactive | inactive | inactive | inactive | inactive | inactive | inactive | inactive | inactive | inactive | – |
| CC(C)=CCCC(C)CC=O (stereo unspecified) | inactive | inactive | inactive | inactive | inactive | – | inactive | – | inactive | – | inactive | – | inactive | inactive | inactive | inactive | inactive | inactive | inactive | – |
